According to PubChem BioAssay (NCI):
About 79,000 compounds went through this panel and 15% of them were active in at least one assay; those are over-represented in the sample as a whole. Activity calls are given as the source filed them. No stated cut-off is given here; in the data, active means growth inhibition above about 70%; inactive means the rest.

How the values were obtained:
[1] = NCI Yeast Anticancer Drug Screen. Data for the rad52 strain (AID 147);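 further: 0% = growth of vehicle-treated control cultures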; settings: S. cerevisiae rad52 mutant growth inhibition, stronger effect = higher value
Procedure, shortened: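 Screen used a yeast mutant impaired in DNA repair. After compound exposure, growth was measured. Values reflect inhibition compared with vehicle-treated cells.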

[2] = NCI Yeast Anticancer Drug Screen. Data for the wt1 strain (AID 149);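 further: 0% = growth of vehicle-treated wt1 cultures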; settings: S. cerevisiae wt1 strain (SPY 50644) growth inhibition, stronger effect = higher value
Procedure, shortened: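 wt1 strain grown with compound or vehicle; inhibition taken from the growth difference.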

[3] = NCI Yeast Anticancer Drug Screen. Data for the rad50EPP+ strain (AID 151);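 further: 0% = growth of vehicle-treated control cultures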; settings: S. cerevisiae rad50 mutant strain, stronger effect = higher value
Procedure, shortened: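 Exposing the rad50EPP+ strain to each compound, growth was compared with vehicle-only cultures to give inhibition.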

[4] = NCI Yeast Anticancer Drug Screen. Data for the mgt1 strain (AID 153); settings: S. cerevisiae mgt1 mutant growth inhibition, stronger effect = higher value
Procedure, shortened: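 Genetically defined yeast (mgt1) treated with compound; inhibition of growth expressed against vehicle-treated controls.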

[5] = NCI Yeast Anticancer Drug Screen. Data for the rad50 strain (AID 155);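 further: 0% = growth of vehicle-only cultures of the same strain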; settings: S. cerevisiae rad50 strain growth inhibition, stronger effect = higher value
Procedure, shortened: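 DNA repair mutant yeast, compound exposure, growth read-out; inhibition is taken relative to vehicle.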

[6] = NCI Yeast Anticancer Drug Screen. Data for the mec2-1 strain (AID 157); settings: S. cerevisiae mec2-1 strain, stronger effect = higher value
Procedure, shortened: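 Readout is yeast growth inhibition, normalised to vehicle-treated controls, in the mec2-1 strain exposed to compound.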

[7] = NCI Yeast Anticancer Drug Screen. Data for the rad14 strain (AID 159);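 further: 0% = growth of vehicle-treated control cultures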; settings: S. cerevisiae rad14 strain growth inhibition, stronger effect = higher value
Procedure, shortened: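 DNA repair-defective yeast, compound-exposed; % growth inhibition derived by comparison with vehicle-treated controls.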

[8] = NCI Yeast Anticancer Drug Screen. Data for the sgs1 mgt1 strain (AID 161);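 further: 0% = growth of cultures given vehicle only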; settings: S. cerevisiae sgs1 mgt1 strain, stronger effect = higher value
Procedure, shortened: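 Percent growth inhibition was derived by comparing compound-exposed mutant yeast with vehicle-exposed cultures. The strain carries alterations in DNA damage repair.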

[9] = NCI Yeast Anticancer Drug Screen. Data for the CLN2oe strain (AID 163);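 further: 0% = growth of vehicle-only control cultures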; settings: S. cerevisiae CLN2oe strain, stronger effect = higher value
Procedure, shortened: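 Values reflect how much compound exposure reduced yeast growth, referenced to vehicle-exposed cells. Assay organism is a strain with a defined genetic change affecting cell-cycle control.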

[10] = NCI Yeast Anticancer Drug Screen. Data for the cln2 rad14 strain (AID 165);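 further: 0% = growth equal to vehicle treated cultures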; settings: S. cerevisiae cln2 rad14 strain, stronger effect = higher value
Procedure, shortened: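 Relative to vehicle controls, growth inhibition of compound-treated cln2 rad14 yeast was recorded.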

[11] = NCI Yeast Anticancer Drug Screen. Data for the bub3 strain (AID 167); settings: S. cerevisiae bub3 mutant strain, stronger effect = higher value
Procedure, shortened: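 In this screen, a yeast mutant lacking normal mitotic checkpoint function is challenged with compound. Relative growth versus vehicle gives the inhibition value.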

[12] = NCI Yeast Anticancer Drug Screen. Data for the wt2 strain (AID 169);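 further: 0% = growth of vehicle-treated yeast cultures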; settings: S. cerevisiae wt2 strain growth inhibition, stronger effect = higher value
Procedure, shortened: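 Values express reduction in yeast growth under compound treatment, referenced to vehicle-treated cells.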

[13] = NCI Yeast Anticancer Drug Screen. Data for the mlh1 strain (AID 171);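 further: 0% = growth of vehicle-treated control cultures of the same strain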; settings: S. cerevisiae mlh1 strain growth inhibition, stronger effect = higher value
Procedure, shortened: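 Steps: expose the defined-mutant yeast strain to compound; expose a parallel culture to vehicle; measure growth; express compound effect as inhibition relative to the vehicle culture.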

[14] = NCI Yeast Anticancer Drug Screen. Data for the sgs1 strain (AID 173);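 further: 0% = growth of vehicle-only control cultures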; settings: S. cerevisiae sgs1 mutant, stronger effect = higher value
Procedure, shortened: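 Treat defined-mutant yeast with compound; measure growth; calculate inhibition relative to vehicle-treated cells.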

[15] = NCI Yeast Anticancer Drug Screen. Data for the mlh1 rad18 strain (AID 175); settings: S. cerevisiae mlh1 rad18 strain growth inhibition, stronger effect = higher value
Procedure, shortened: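 Test agents were incubated with a yeast strain of defined genotype (DNA damage repair defect). Inhibition of growth was derived by comparison with vehicle-exposed cultures.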

[16] = NCI Yeast Anticancer Drug Screen. Data for the rad18 strain (AID 177); settings: S. cerevisiae rad18 mutant growth inhibition, stronger effect = higher value
Procedure, shortened: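 A genetically defined yeast mutant impaired in DNA damage repair was treated with test compounds, then its growth was measured against cultures receiving vehicle alone.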

[17] = at 5.0 µM (retest, dose inferred, filed as 0.5)
[18] = at 50.0 µM (retest, dose inferred, filed as 5.0)

Measured: growth inhibition

CC(=O)Oc1cc(-c2cc(OC(C)=O)c(OC(C)=O)c3ccccc23)c2ccccc2c1OC(C)=O
active: [1]; at 100.0 µM 79% | [4]; at 100.0 µM 82% | [5]; [18] 82% | [5]; at 50.0 µM 83.5% | [5]; at 100.0 µM 86% | [6]; [18] 70% | [6]; at 50.0 µM 82.6% | [6]; at 100.0 µM 79% | [7]; at 100.0 µM 95% | [8]; [18] 85% | [8]; at 50.0 µM 87% | [11]; [18] 93% | [11]; at 50.0 µM 86.8% | [11]; at 100.0 µM 87% | [12]; at 100.0 µM 86% | [13]; at 100.0 µM 93% | [14]; at 100.0 µM 82% | [15]; [18] 96% | [15]; at 50.0 µM 93.6% | [16]; at 100.0 µM 90%
inactive: [1]; at 1.2 µM 3% | [1]; at 3.7 µM 4% | [1]; at 11.0 µM 7% | [1]; at 33.0 µM 13% | [2]; at 1.2 µM 8% | [2]; at 3.7 µM 12% | [2]; at 11.0 µM 10% | [2]; at 33.0 µM 12% | [2]; at 100.0 µM 59% | [3]; at 1.2 µM 3% | [3]; at 3.7 µM 6% | [3]; at 11.0 µM 12% | [3]; at 33.0 µM 19% | [3]; at 100.0 µM 21% | [4]; at 1.2 µM 5% | [4]; at 3.7 µM 5% | [4]; at 11.0 µM 5% | [4]; at 33.0 µM 13% | [5]; at 1.2 µM 4% | [5]; at 3.7 µM 8% | [5]; [17] 22% | [5]; at 11.0 µM 12% | [5]; at 33.0 µM 24% | [6]; at 1.2 µM 2% | [6]; at 3.7 µM 9% | [6]; [17] 14% | [6]; at 11.0 µM 12% | [6]; at 33.0 µM 24% | [7]; at 1.2 µM 1% | [7]; at 3.7 µM 3% | [7]; at 11.0 µM 7% | [7]; at 33.0 µM 43% | [8]; [17] 24% | [9]; at 1.2 µM 3% | [9]; at 3.7 µM 0% | [9]; at 11.0 µM -5% | [9]; at 33.0 µM -2% | [9]; at 100.0 µM 57% | [10]; [17] 7% | [10]; [18] 56% | [10]; at 50.0 µM 38% | [11]; at 1.2 µM 3% | [11]; at 3.7 µM 4% | [11]; [17] 17% | [11]; at 11.0 µM 7% | [11]; at 33.0 µM 26% | [12]; at 1.2 µM 10% | [12]; at 3.7 µM 9% | [12]; at 11.0 µM 8% | [12]; at 33.0 µM 11% | [13]; at 1.2 µM 1% | [13]; at 3.7 µM 3% | [13]; at 11.0 µM 6% | [13]; at 33.0 µM 23% | [14]; at 1.2 µM 7% | [14]; at 3.7 µM 10% | [14]; at 11.0 µM 11% | [14]; at 33.0 µM 16% | [15]; [17] 19% | [16]; at 1.2 µM 1% | [16]; at 3.7 µM 6% | [16]; at 11.0 µM 10% | [16]; at 33.0 µM 26%
